Sampled rows, rich in hits. Any-hit rate of the full collection: about 6.3%.
tim10-1 inh: growth inhibitors of tim10-1 mutant yeast, primary screen, luminescence, uHTS; 330,000 tested, 2.2% active; S. cerevisiae tim10-1 ts strain growth, BacTiter-Glo, 24 h; inhibition, % at 20 µM; AID 463190, 2010;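 active means inhibition of at least 40%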;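 further: mutant grown at 25 °C; 0% = DMSO wells with yeast and 100% = wells holding no yeast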
MPTP block: mitochondrial permeability transition pore inhibitors, primary screen, biochemical, isolated mouse mitochondria, absorbance. Ca2+ swelling absorbance, 30 min. inhibition, % at 10 µM. 360,000 tested, 1.4% active. AID 602449, 2012;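 active means inhibition of 50% or more, scaled per plate between neutral and stimulator controls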;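 further: 0% = DMSO wells given calcium and 100% = 1 mM EGTA wells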
tim23-1 inh: growth inhibitors of tim23-1 mutant yeast, primary screen, luminescence, uHTS. S. cerevisiae tim23-1 growth, BacTiter-Glo luminescence, 24 h. inhibition, % at 20 µM. 330,000 tested, 1.3% active;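 active means growth inhibition of the mutant yeast at or above 50%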;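 further: temperature-sensitive mutant grown at 25 °C; plate controls were DMSO-treated mutant yeast for no effect and medium wells lacking yeast for full effect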
TIM10 inh: growth inhibitors of isogenic TIM10 control yeast, primary screen, counter-screen for tim10-1 yeast inhibitor project, luminescence, uHTS | inhibition, % at 10 µM | AID 463195, 2010 | S. cerevisiae TIM10 strain growth, BacTiter-Glo luminescence, 24 h | 330,000 tested, 1.4% active;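 active means inhibition of 40% or more at the single tested concentration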;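 further: wild-type TIM10 isogenic control strain grown at permissive 25 °C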
Mdm2-MdmX inh: inhibitors of human Mdm2-MdmX association, primary screen, cell-based, luminescence, split luciferase, SaOS-2, uHTS. Protein Mdm4 (Homo sapiens) + E3 ubiquitin-protein ligase Mdm2 (Homo sapiens), …. SaOS-2 split-luciferase Mdm2/MdmX complementation. inhibition, % at 8 µM. 330,000 tested, 3% active. AID 485346, 2010;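 active means inhibition of at least 50% at 8 µM in the primary screen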
tim10-1 conf: growth inhibitors of tim10-1 mutant yeast, confirmation, single concentration, luminescence, S. cerevisiae. shares compounds with tim10-1 inh. inhibition, % at 20 µM. AID 463213, 2010. S. cerevisiae tim10-1 ts strain growth, BacTiter-Glo, 24 h. 7,400 tested, 56% active;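 active means inhibition of yeast growth at or above a set limit in either of two repeat tests at 20 µM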;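 further: tim10-1 mutant grown at permissive 25 °C to find synthetic lethal compounds; 0% = DMSO yeast wells and 100% = medium wells without yeast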
TIM10 conf: growth inhibitors of wild-type TIM10 yeast, confirmation, counter-screen for tim10-1 synthetic lethality project, single concentration, luminescence, S. cerevisiae; shares compounds with TIM10 inh; S. cerevisiae tim10 strain growth, BacTiter-Glo luminescence, 24 h; inhibition, % at 10 µM; 4,600 tested, 63% active; AID 463215, 2010;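 active means inhibition of yeast growth at or above a set limit in either of two replicates at 10 µM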;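 further: this counterscreen used the strain with wild-type TIM10; 0% = yeast with DMSO and 100% = medium wells lacking yeast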
An asterisk follows results filed as active; . = not tested or not shown.

SMILES | tim10-1 inh | MPTP block | tim23-1 inh | TIM10 inh | Mdm2-MdmX inh | tim10-1 conf | TIM10 conf
COc1ccc(-c2nnc3sc(-c4ccco4)nn23)cc1OC | -2 | 0 | -24 | -19 | 12 | . | .
Cc1ccc(Nc2cc(Cl)nc(N)n2)c([N+](=O)[O-])c1 | . | 1 | . | . | . | . | .
Cc1ccc(-n2ncc3c(NCc4ccc5c(c4)OCO5)ncnc32)c(C)c1 | 41* | 4 | 9 | -11 | 16 | 2 | .
CNc1ncnc2c1ncn2[C@H]1CN(Cc2ccc(-c3ccccc3)cc2)C[C@@H](CO)O1 | . | 0 | . | . | . | . | .
N/C(=N\OC(=O)c1ccccc1Br)c1cccc([N+](=O)[O-])c1 | 79* | 0 | 39 | 41* | -44 | 84* | 54*
CC(=O)N1N=C(c2ccccc2)OC1c1ccc([N+](=O)[O-])s1 (stereo unspecified) | 47* | 0 | 47 | 51* | 5 | 69* | 32*
CCN(CC)c1ccc(-n2cc3c(=O)n(C)c(=O)n(C)c3c2)cc1 | 40* | -3 | 50 | 46* | 36 | 31* | -3
CC(C)[C@@H]1CC[C@@H](C)c2c(-c3ccccc3)n[nH]c21 | 40* | -2 | 47 | 46* | -1 | 21 | 49*
COC1=C(c2ccccc2)C(=O)c2ccccc2C1=O | 80* | 7 | 37 | 89* | -13 | 72* | 90*
C[C@H](CO)N1C[C@H](C)[C@@H](CN(C)S(=O)(=O)c2ccc3ccccc3c2)OCc2cnnn2CCCC1=O | . | 0 | . | . | . | . | .
COc1ccc(-c2nncnn2)cc1 | 84* | . | 42 | 89* | -31 | 79* | 21
Cc1ccc(/C=C(\C#N)c2nc3ccccc3[nH]2)s1 | -43 | 2 | 5 | 22 | -139 | . | .
COc1ccc(-c2c(C#Cc3ccsc3)c3cc(Br)ccc3n2C)cc1 | -11 | -1 | -10 | -2 | 0 | . | .
COc1cccc(C(C(=O)NC2CCCC2)N2CCN(c3ncccc3C#N)CC2)c1OC (stereo unspecified) | . | -1 | . | . | . | . | .
Cc1ccc(SCCC(=O)OC(C)C(=O)Nc2ccccc2)cc1 (stereo unspecified) | 2 | -1 | -3 | -5 | 11 | . | .
O=C1CCN(Cc2ccco2)C(=S)N1 | . | 0 | . | . | . | . | .
CC(=O)Oc1ccccc1Cn1c(C)c(C(=O)NCc2cccc([N+](=O)[O-])c2)sc1=O | . | 0 | . | . | . | . | .
COc1ccc2c(c1OC)C(=O)OC2Nc1nc(-c2cc3cc(Br)ccc3oc2=O)cs1 (stereo unspecified) | 49* | 9 | 40 | 58* | -72 | 61* | 71*
O=S(=O)(c1ccc2[nH]c3c(c2c1)CCCC3)N1CCCCC1 | 40* | 0 | 49 | 41* | 32 | 28 | 34*
N/C(Cn1cncn1)=N\OC(=O)c1ccc(Cl)cc1Cl | 17 | 2 | 23 | 7 | 4 | . | .
Cc1ccc(Nc2n[nH]c(C)c2[N+](=O)[O-])cc1 | -14 | 1 | -12 | -11 | -66 | . | .
CCOC(=O)C(C(=O)OCC)C(Nc1ccccc1)c1ccccc1 (stereo unspecified) | 61* | -2 | 37 | 43* | 9 | 50* | -19
O=C(c1ccc(N2CCOCC2)c([N+](=O)[O-])c1)N1CCCCC1 | -11 | 0 | -9 | -2 | 22 | . | .
O=C(Nc1ccc(CN2CCCCC2)cc1)Nc1ccccc1Cl | -2 | 0 | 0 | 5 | 1 | . | .
CC(C(=O)Nc1cccnc1)c1ccc([N+](=O)[O-])cc1 (stereo unspecified) | 11 | 0 | 2 | -4 | -7 | . | .
SMILES | tim10-1 inh | MPTP block | tim23-1 inh | TIM10 inh | Mdm2-MdmX inh | tim10-1 conf | TIM10 conf
Cc1cc(CC(C)C)n(-c2nc3ccccc3c(=O)n2OCC(=O)N(C)C)n1 | 15 | -2 | 18 | 5 | 29 | . | .
CC1CCN(C(=S)SCc2nc(N)nc(Nc3ccccc3)n2)CC1 | 41* | 9 | 42 | 43* | -9 | 19 | 34*
O=C(c1cccs1)N1C[C@@H](n2cc(C3CC3)nn2)[C@H](O)C[C@@H]1c1ccc(Cl)cc1 | . | -1 | . | . | . | . | .
Cc1ccc([C@H]2C[C@@H](O)[C@H](n3cc(-c4ccc(F)cc4)nn3)CN2Cc2cccs2)cc1 | . | -1 | . | . | . | . | .
Cc1cn([C@H]2C[C@H](O)[C@@H](/C=C/C(=O)NCCC(C)C)O2)c(=O)[nH]c1=O | . | -2 | . | . | . | . | .
CCOc1ccc(C(=O)N2CCN(c3cccc(C)c3C)CC2)cc1 | 45* | 23 | 43 | 42* | 24 | 33* | 32*
Brc1cc2c(cc1Br)OCCOCCOCCOCCO2 | 22 | 0 | 21 | 0 | -7 | . | .
Cc1ccc(-n2c(-c3cccc(C)c3)n[nH]c2=S)cc1 | 43* | 0 | 31 | 46* | -7 | 15 | 16
CCCOc1ccc2c3c(c(=O)oc2c1OCCC)CCCC3 | 16 | 2 | 31 | -7 | -1 | . | .
CC(C)(C)n1[nH]c2c3c(ccc2c1=O)C(=O)c1ccccc1C3=O | 45* | 3 | 28 | 65* | 40 | 40* | 57*
CCOC(=O)N1CCN(C(=O)c2sc3nc(-c4ccc(F)cc4)cn3c2C)CC1 | 56* | 1 | 21 | 43* | 2 | 38* | 40*
CN(C)CCN(C(=O)c1cccs1)c1nc2cc3c(cc2s1)OCCO3 | 15 | 0 | 22 | 12 | -27 | . | .
O=c1c2cc(N3CCOCC3)ccc2[nH]c(=S)n1CCCN1CCCCCC1 | 23 | 3 | 5 | -12 | -33 | . | .
Clc1ccc(NNc2ccnc3cc(Cl)ccc23)cc1 | 12 | 27 | -10 | 9 | 11 | . | .
O=C(c1cc(C2CC2)nn1-c1ccccc1)N1CCN(S(=O)(=O)c2ccccc2F)CC1 | . | 1 | . | . | . | . | .
COc1ccccc1N1CCN(C(=O)c2sc3nc(-c4ccc(F)cc4)cn3c2C)CC1 | 66* | 0 | 43 | 40 | 17 | 58* | 51*
Cn1c2ccccc2c2c(C(=O)N3CCN(c4ccccn4)CC3)cn(C3CCCC3)c(=O)c21 | 40* | 1 | 27 | 47* | -11 | 18 | 41*
COc1ccc(C(=O)/C=C\c2ccc(NC(=O)c3cccs3)cc2)cc1 | 43* | 17 | 20 | 48* | 35 | 31* | 40*
COc1ccc(-c2cc(C(F)(F)F)nc(N)n2)cc1 | 2 | 0 | -26 | 5 | -2 | . | .
Cn1c(=O)c2nc(-c3ccccc3)oc2c2ccccc21 | 55* | 0 | 49 | 59* | -3 | 48* | 68*
O=C(NC(=S)Nc1ccccc1N1CCN(C(=O)c2ccccc2)CC1)c1cccs1 | 0 | 3 | -25 | -18 | 18 | . | .
